# Test results published in the supplement of paper PMC8728848.
# Shown is part of a subset that was picked to be rich in the strongest signals.
# B1: Na-CTL-1 (Necator americanus) (protein)
# chain: MQRSFLLLLVVLAGAWAVNTTIPLKLMGGFTPMKYQCVGRVSDIWADVLFLIESSDMITKSGFRQVIAFITATTKKMTIGQDEKQTRVGFITYGEEAKLIYDLDHWRSTEKLSDLVQKIPYVKSSGTNIAAAIALANKVFNSPTHRPNVPKVMVIVANGLKKGSQNPIPVATAFKDFGGIIITIEYTQYDNIQVPILKKIASEGYNIRSNDEDFSVRTLTNMLLQANCFCPDHYVPFRVNNPEFGCFVTAKIPSMWRDAAEMCRAVEEGKLVKVENEEKAAFIMKLVGPKKEAWIGLRYYGNKFQWTDGTKLNADDFNLWPEDIKELNGPHCVSMYQDQKDKKYYWRAGKCLEDMRYVCEVQPCSASNYCSEPVFMYRQKHRALLPAPPPPPN
# Columns and labels:
# Assay in all cases: glycan array binding signal (z-score within array); higher = stronger binding
# Conditions in all cases: glycan notation: IUPAC condensed, linker removed
# [1] = target: Fuc(a1-2)Gal(b1-3)GalNAc(b1-3)Gal(a1-4)Gal(b1-4)Glc
# Method in brief: (§1)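 Glycan array data were curated from 3228 arrays in the Consortium for Functional Glycomics database and kept only where the protein sequence was available. Glycan names were converted to IUPAC-condensed notation, and columns mapping to the same glycan were averaged. The binding signal is a within-array Z-score, averaged across arrays of the same protein sequence at different concentrations or buffers and across linkers. Negative Z-scores can be read as non-binding.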
# [2] = target: Fuc(a1-2)Gal(b1-4)GlcNAc(b1-2)Man
# Method in brief: as §1
# [3] = target: Fuc(a1-2)Gal(b1-4)GlcNAc(b1-3)[Fuc(a1-2)Gal(b1-4)GlcNAc(b1-6)]GalNAc
# Method in brief: as §1
# [4] = target: Fuc(a1-2)Gal(b1-4)[Fuc(a1-3)]GlcNAc(b1-3)Gal(b1-4)[Fuc(a1-3)]GlcNAc(b1-3)Gal(b1-4)[Fuc(a1-3)]GlcNAc
# Method in brief: as §1
# [5] = target: Fuc(a1-2)[Gal(a1-3)]Gal(b1-3)GalNAc
# Method in brief: as §1
# [6] = target: Fuc(a1-2)[Gal(a1-3)]Gal(b1-3)GlcNAc(b1-3)GalNAc
# Method in brief: as §1
# [7] = target: Fuc(a1-2)[Gal(a1-3)]Gal(b1-4)GlcNAc(b1-3)[Fuc(a1-2)[Gal(a1-3)]Gal(b1-4)GlcNAc(b1-6)]GalNAc
# Method in brief: as §1
# [8] = target: Fuc(a1-2)[Gal(a1-3)]Gal(b1-4)GlcNAc(b1-6)GalNAc
# Method in brief: as §1
# [9] = target: Fuc(a1-2)[GalNAc(a1-3)]Gal(b1-3)GalNAc(a1-3)[Fuc(a1-2)]Gal(b1-4)GlcNAc
# Method in brief: as §1
# [10] = target: Fuc(a1-2)[GalNAc(a1-3)]Gal(b1-4)[Fuc(a1-3)]GlcNAc(b1-3)GalNAc
# Method in brief: as §1
# Fuc(a1-4)GlcNAc = target: Fuc(a1-4)GlcNAc
# Method in brief: as §1
# [11] = target: Gal(a1-3)Gal(b1-3)GlcNAc(b1-6)GalNAc
# Method in brief: as §1
# [12] = target: Gal(a1-3)Gal(b1-4)GlcNAc(b1-2)Man(a1-3)[Gal(a1-3)Gal(b1-4)GlcNAc(b1-2)Man(a1-6)]Man(b1-4)GlcNAc(b1-4)GlcNAc
# Method in brief: as §1
# Gal(b1-2)Gal = target: Gal(b1-2)Gal
# Method in brief: as §1
# [13] = target: Gal(b1-3)GalNAc(b1-4)Gal(b1-4)Glc
# Method in brief: as §1
# Gal(b1-3)GlcNAc(b1-2)Man = target: Gal(b1-3)GlcNAc(b1-2)Man
# Method in brief: as §1
# [14] = target: Gal(b1-3)GlcNAc(b1-3)Gal(b1-4)GlcNAc(b1-3)Gal(b1-4)GlcNAc(b1-2)[Gal(b1-3)GlcNAc(b1-3)Gal(b1-4)GlcNAc(b1-3)Gal(b1-4)GlcNAc(b1-6)]Man(a1-6)[Gal(b1-3)GlcNAc(b1-3)Gal(b1-4)GlcNAc(b1-3)Gal(b1-4)GlcNAc(b1-2)Man(a1-3)]Man(b1-4)GlcNAc(b1-4)[Fuc(a1-6)]GlcNAc
# Method in brief: as §1
# [15] = target: Gal(b1-3)GlcNAc(b1-3)Gal(b1-4)GlcNAc(b1-6)[Gal(b1-3)GlcNAc(b1-3)]Gal(b1-4)Glc
# Method in brief: as §1
# [16] = target: Gal(b1-3)[Fuc(a1-4)]GlcNAc
# Method in brief: as §1
# [17] = target: Gal(b1-4)GlcNAc(b1-2)Man(a1-3)[Gal(b1-4)GlcNAc(b1-2)Man(a1-6)][Gal(b1-4)GlcNAc(b1-4)]Man(b1-4)GlcNAc(b1-4)[Fuc(a1-6)]GlcNAc
# Method in brief: as §1
# [18] = target: Gal(b1-4)GlcNAc(b1-2)Man(a1-3)[GlcNAc(b1-4)][Gal(b1-4)GlcNAc(b1-2)Man(a1-6)]Man(b1-4)GlcNAc(b1-4)GlcNAc
# Method in brief: as §1
# [19] = target: Gal(b1-4)GlcNAc(b1-2)Man(a1-6)[GlcNAc(b1-2)Man(a1-3)]Man(b1-4)GlcNAc(b1-4)GlcNAc
# Method in brief: as §1
# [20] = target: Gal(b1-4)GlcNAc(b1-2)Man(a1-6)[Man(a1-3)]Man(b1-4)GlcNAc(b1-4)GlcNAc
# Method in brief: as §1
# [21] = target: Gal(b1-4)GlcNAc(b1-2)[Gal(b1-4)GlcNAc(b1-6)]Man(a1-6)[Gal(b1-4)GlcNAc(b1-2)Man(a1-3)]Man(b1-4)GlcNAc(b1-4)[Fuc(a1-6)]GlcNAc
# Method in brief: as §1
# [22] = target: Gal(b1-4)GlcNAc(b1-3)Gal(b1-4)GlcNAc(b1-2)[Gal(b1-4)GlcNAc(b1-3)Gal(b1-4)GlcNAc(b1-6)]Man(a1-6)[Gal(b1-4)GlcNAc(b1-3)Gal(b1-4)GlcNAc(b1-2)Man(a1-3)]Man(b1-4)GlcNAc(b1-4)GlcNAc
# Method in brief: as §1
# [23] = target: Gal(b1-4)GlcNAc(b1-3)Gal(b1-4)GlcNAc(b1-3)Gal(b1-4)GlcNAc(b1-3)Gal(b1-4)GlcNAc(b1-2)Man(a1-3)[Gal(b1-4)GlcNAc(b1-3)Gal(b1-4)GlcNAc(b1-3)Gal(b1-4)GlcNAc(b1-3)Gal(b1-4)GlcNAc(b1-2)Man(a1-6)]Man(b1-4)GlcNAc(b1-4)[Fuc(a1-6)]GlcNAc
# Method in brief: as §1
# [24] = target: Gal(b1-4)GlcNAc(b1-3)Gal(b1-4)GlcNAc(b1-3)Gal(b1-4)GlcNAc(b1-3)Gal(b1-4)GlcNAc(b1-3)Gal(b1-4)GlcNAc(b1-2)Man(a1-3)[Gal(b1-4)GlcNAc(b1-3)Gal(b1-4)GlcNAc(b1-3)Gal(b1-4)GlcNAc(b1-3)Gal(b1-4)GlcNAc(b1-3)Gal(b1-4)GlcNAc(b1-2)Man(a1-6)]Man(b1-4)GlcNAc(b1-4)GlcNAc
# Method in brief: as §1
# [25] = target: Gal(b1-4)GlcNAc(b1-3)Gal(b1-4)GlcNAc(b1-3)[Gal(b1-4)GlcNAc(b1-3)Gal(b1-4)GlcNAc(b1-6)]GalNAc
# Method in brief: as §1
# [26] = target: Gal(b1-4)GlcNAc(b1-3)[Gal(b1-4)GlcNAc(b1-6)]Gal(b1-4)GlcNAc
# Method in brief: as §1
# GalNAc(a1-3)Gal = target: GalNAc(a1-3)Gal
# Method in brief: as §1
binder,measurement,setting,value
B1,glycan array binding signal (z-score),[1],-0.262
same,glycan array binding signal (z-score),[2],0.123
same,glycan array binding signal (z-score),[3],-0.753
same,glycan array binding signal (z-score),[4],-0.334
same,glycan array binding signal (z-score),[5],-0.176
same,glycan array binding signal (z-score),[6],-0.06
same,glycan array binding signal (z-score),[7],2.8
same,glycan array binding signal (z-score),[8],-0.539
same,glycan array binding signal (z-score),[9],-0.489
same,glycan array binding signal (z-score),[10],14.8
same,glycan array binding signal (z-score),Fuc(a1-4)GlcNAc,13.6
same,glycan array binding signal (z-score),[11],-0.267
same,glycan array binding signal (z-score),[12],0.692
same,glycan array binding signal (z-score),Gal(b1-2)Gal,-0.582
same,glycan array binding signal (z-score),[13],-0.243
same,glycan array binding signal (z-score),Gal(b1-3)GlcNAc(b1-2)Man,-0.258
same,glycan array binding signal (z-score),[14],1.66
same,glycan array binding signal (z-score),[15],-0.326
same,glycan array binding signal (z-score),[16],-0.259
same,glycan array binding signal (z-score),[17],-0.149
same,glycan array binding signal (z-score),[18],0.121
same,glycan array binding signal (z-score),[19],-0.602
same,glycan array binding signal (z-score),[20],3.16
same,glycan array binding signal (z-score),[21],0.921
same,glycan array binding signal (z-score),[22],2.03
same,glycan array binding signal (z-score),[23],2.87
same,glycan array binding signal (z-score),[24],0.78
same,glycan array binding signal (z-score),[25],-0.05
same,glycan array binding signal (z-score),[26],-0.557
same,glycan array binding signal (z-score),GalNAc(a1-3)Gal,-0.696
